# Measured values reported in PubChem BioAssay (NCATS).
# Results filed as inconclusive are left out. A call without a number means that no potency is given here. Activity calls are given as the source filed them. The call rests on the fitted dose curve; in most records, active means well fitted curve in the direction sought with a large enough effect; inconclusive means small, poorly fitted or top-dose-only effect, or another doubt; inactive means no such curve, though single readings can be large; an effect the other way counts as inactive or inconclusive.
# Target: Voltage-gated inwardly rectifying potassium channel KCNH2 (Homo sapiens) (UniProt Q12809)
# Experiment: qHTS Assay for Small Molecule Inhibitors of the Human hERG Channel Activity (AID 588834);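 further: lower thallium flux fluorescence means stronger hERG block; nearly all actives have a fitted effect of over 50% in size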
# Conditions: U2OS BacMam hERG, FluxOR thallium flux fluorescence; series mostly up to 46.1 µM
# How it was run: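 Cells were infected with hERG-BacMam virus for 4 hrs at room temperature, grown overnight, then seeded at 2000/well. After dye loading and roughly 10 min compound treatment, thallium influx was triggered and fluorescence recorded.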
# Potency means the concentration at half of the fitted maximal effect.
# Voltage-gated inwardly rectifying potassium channel KCNH2 (Homo sapiens), sequence (Q12809 whole entry, looked up): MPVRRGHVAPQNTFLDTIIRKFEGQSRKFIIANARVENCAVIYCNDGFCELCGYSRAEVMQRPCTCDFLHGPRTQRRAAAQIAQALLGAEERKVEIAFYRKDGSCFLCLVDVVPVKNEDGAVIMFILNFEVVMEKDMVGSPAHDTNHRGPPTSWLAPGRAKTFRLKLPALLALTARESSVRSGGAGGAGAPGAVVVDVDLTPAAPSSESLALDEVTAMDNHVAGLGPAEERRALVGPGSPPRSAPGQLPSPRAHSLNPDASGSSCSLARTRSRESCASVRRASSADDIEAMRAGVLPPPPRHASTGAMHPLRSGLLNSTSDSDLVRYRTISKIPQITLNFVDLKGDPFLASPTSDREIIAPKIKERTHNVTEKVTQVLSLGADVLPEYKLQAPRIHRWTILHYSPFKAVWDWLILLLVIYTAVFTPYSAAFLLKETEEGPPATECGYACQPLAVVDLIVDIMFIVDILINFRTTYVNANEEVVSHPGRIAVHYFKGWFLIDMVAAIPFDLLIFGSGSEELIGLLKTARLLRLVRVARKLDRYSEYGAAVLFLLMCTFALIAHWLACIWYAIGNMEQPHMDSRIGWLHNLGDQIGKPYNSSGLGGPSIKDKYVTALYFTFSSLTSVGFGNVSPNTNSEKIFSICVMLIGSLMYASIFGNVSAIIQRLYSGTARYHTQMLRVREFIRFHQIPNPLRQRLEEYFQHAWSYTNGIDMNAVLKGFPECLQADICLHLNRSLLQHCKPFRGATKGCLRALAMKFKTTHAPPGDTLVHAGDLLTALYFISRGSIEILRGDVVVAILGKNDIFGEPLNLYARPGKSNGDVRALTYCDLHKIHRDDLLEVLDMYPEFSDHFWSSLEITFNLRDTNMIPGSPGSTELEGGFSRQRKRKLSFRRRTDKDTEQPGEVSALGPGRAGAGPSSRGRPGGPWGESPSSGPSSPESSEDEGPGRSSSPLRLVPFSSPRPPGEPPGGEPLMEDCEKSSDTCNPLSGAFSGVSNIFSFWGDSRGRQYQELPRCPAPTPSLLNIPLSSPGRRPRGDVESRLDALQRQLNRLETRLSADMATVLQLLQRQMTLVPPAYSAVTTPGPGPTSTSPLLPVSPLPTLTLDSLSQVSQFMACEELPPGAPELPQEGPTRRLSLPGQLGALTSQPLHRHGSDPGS
row,SMILES,Potency
1,CNc1ccc2oc(C[C@H]3O[C@@]4(CC[C@H]3C)O[C@H]([C@H](C)C(=O)c3ccc[nH]3)[C@H](C)C[C@H]4C)nc2c1C(=O)O,3.16 µM (active)
2,NC(CCCCCP(=O)(O)O)C(=O)O (stereo unspecified),inactive
3,N[C@@]1(C(=O)O)CC[C@@H](C(=O)O)C1,inactive
4,O=C1CCCCC1CN1CCCCC1 (stereo unspecified),inactive
5,CC1OC1P(=O)(O)O (stereo unspecified),inactive
6,O=c1[nH]cc(N(CCCl)CCCl)c(=O)[nH]1,inactive
7,CC(N)Cc1c[nH]c2ccc(O)cc12 (stereo unspecified),inactive
8,O=C(OCCN1CCCCC1)C(O)(c1ccccc1)c1ccccc1,11.2 µM (active)
9,F/C(COc1ccc2c(c1)[nH]c1ccccc12)=C1/CN2CCC1CC2,22.4 µM (active)
10,CC(N)Cc1ccc(O)cc1 (stereo unspecified),inactive
11,NC(=O)c1cc(N2CC2)c([N+](=O)[O-])cc1[N+](=O)[O-],inactive
12,Clc1cc(I)cc(Cl)c1NC1=NCCN1,inactive
13,COc1ccc2c3c1O[C@H]1C(=O)CC[C@H]4[C@@H](C2)N(C)CC[C@]314,inactive
14,C#CCN[C@H](C)Cc1ccccc1,inactive
15,NC(C(=O)O)c1cc(=O)[nH]o1 (stereo unspecified),inactive
16,O=C(CS(=O)C(c1ccccc1)c1ccccc1)NO (stereo unspecified),inactive
17,C[C@H](Cc1ccc2c(c1)OC(C(=O)O)(C(=O)O)O2)NC[C@H](O)c1cccc(Cl)c1,inactive
18,CN1CCCC(=C(c2cccs2)c2cccs2)C1,8.91 µM (active)
19,Cc1o[nH]c(=O)c1CC(N)C(=O)O (stereo unspecified),inactive

row,SMILES,Potency
1,C[C@@H](Cc1ccccc1)NCCC(c1ccccc1)c1ccccc1,0.631 µM (active)
2,Clc1ccc(Cl)cc1,inactive
3,COc1ccc(OC)c(C(O)C(C)N)c1 (stereo unspecified),inactive
4,CC(C)NP(=O)(NC(C)C)OP(=O)(NC(C)C)NC(C)C,inactive
5,C[N+]1(C)CCCCC1COC(=O)C(O)(c1ccccc1)c1ccccc1 (stereo unspecified),inactive
6,CN1CCc2cccc(Cl)c2CC1,inactive
7,CCC(=O)O[C@@](Cc1ccccc1)(c1ccccc1)[C@@H](C)CN(C)C,inactive
8,CCC(N)Cc1c[nH]c2ccccc12 (stereo unspecified),inactive
9,CC1CCC(C(C)C)C(OC(=O)c2ccccc2N)C1 (stereo unspecified),inactive
10,c1ccc2sc(SNC3CCCCC3)nc2c1,inactive
11,C=CCN1C[C@@H](C)N([C@H](c2ccc(C(=O)N(CC)CC)cc2)c2cccc(OC)c2)C[C@@H]1C,4.47 µM (active)
12,CCC(C)(S(=O)(=O)CC)S(=O)(=O)CC,inactive
13,CCCN(CCC)CCc1c[nH]c2ccc(C(N)=O)cc12,6.31 µM (active)
14,CNC1(c2ccccc2Cl)CCCCC1=O (stereo unspecified),inactive
15,CN1C2CCC1CC(OC(c1ccccc1)c1ccc(Cl)cc1)C2 (stereo unspecified),0.501 µM (active)
16,CCCN(CCC)C1CCc2cccc(O)c2C1 (stereo unspecified),inactive
17,CCC1C(C)=NN=C(c2ccc(OC)c(OC)c2)c2cc(OC)c(OC)cc21 (stereo unspecified),inactive
18,CCCn1c(=O)c2[nH]c(C3CCCC3)nc2n(CCCOC(=O)c2ccc(S(=O)(=O)F)cc2)c1=O,14.1 µM (active)
19,[N-]=[N+]=CC(=O)OCC(N)C(=O)O (stereo unspecified),inactive

# System: not listed separately
# Experiment: S16 Schwann cell viability assay (CellTiter-Glo assay) (AID 624031); further: nearly all actives have a fitted effect of over 70% in size
# Conditions: S16 rat Schwann cells viability, 24 h; series mostly up to 57.5 µM
# How it was run: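 Rat S16 Schwann cells without reporter constructs received compound or DMSO for 24 h at 37 °C under 5% CO2. Cellular ATP was then quantified by CellTiter-Glo luminescence, with vehicle wells defined as 0% activity and cell-free wells as reference.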
row,SMILES,Potency
1,O=C1CCCCC1CN1CCCCC1 (stereo unspecified),inactive
2,O=c1[nH]cc(N(CCCl)CCCl)c(=O)[nH]1,inactive
3,O=C(OCCN1CCCCC1)C(O)(c1ccccc1)c1ccccc1,inactive
4,CC(N)Cc1ccc(O)cc1 (stereo unspecified),inactive
5,COc1ccc2c3c1O[C@H]1C(=O)CC[C@H]4[C@@H](C2)N(C)CC[C@]314,inactive
6,CN1CCCC(=C(c2cccs2)c2cccs2)C1,inactive
7,Clc1ccc(Cl)cc1,inactive
8,COc1ccc(OC)c(C(O)C(C)N)c1 (stereo unspecified),inactive
9,C[N+]1(C)CCCCC1COC(=O)C(O)(c1ccccc1)c1ccccc1 (stereo unspecified),inactive
10,CCC(=O)O[C@@](Cc1ccccc1)(c1ccccc1)[C@@H](C)CN(C)C,inactive
11,CCC(N)Cc1c[nH]c2ccccc12 (stereo unspecified),inactive
12,CC1CCC(C(C)C)C(OC(=O)c2ccccc2N)C1 (stereo unspecified),inactive
13,c1ccc2sc(SNC3CCCCC3)nc2c1,inactive
14,CNC1(c2ccccc2Cl)CCCCC1=O (stereo unspecified),inactive
15,CN1C2CCC1CC(OC(c1ccccc1)c1ccc(Cl)cc1)C2 (stereo unspecified),20.3 µM (active)
16,CCC1C(C)=NN=C(c2ccc(OC)c(OC)c2)c2cc(OC)c(OC)cc21 (stereo unspecified),inactive
17,[N-]=[N+]=CC(=O)OCC(N)C(=O)O (stereo unspecified),inactive

# System: not listed separately
# Experiment: S16 Schwann cell PMP22 intronic element firefly luciferase assay (AID 624032); further: nearly all actives have a fitted effect of over 30% in size
# Conditions: S16 rat Schwann cells, PMP22 element FLuc, 24 h; series mostly up to 57.5 µM
# How it was run: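 Rat S16 Schwann cells stably carrying firefly luciferase driven by a PMP22 intronic element, in 10% FBS, treated 24 h at 37 C. ONE-Glo luminescence normalized to PTC124 control and DMSO (0%); curves classed by r2, magnitude and activity.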
row,SMILES,Potency
1,O=C(OCCN1CCCCC1)C(O)(c1ccccc1)c1ccccc1,inactive
2,F/C(COc1ccc2c(c1)[nH]c1ccccc12)=C1/CN2CCC1CC2,inactive
3,CC(N)Cc1ccc(O)cc1 (stereo unspecified),9.07 µM (active)
4,CN1CCCC(=C(c2cccs2)c2cccs2)C1,inactive
5,C[C@@H](Cc1ccccc1)NCCC(c1ccccc1)c1ccccc1,inactive
6,Clc1ccc(Cl)cc1,inactive
7,COc1ccc(OC)c(C(O)C(C)N)c1 (stereo unspecified),inactive
8,C[N+]1(C)CCCCC1COC(=O)C(O)(c1ccccc1)c1ccccc1 (stereo unspecified),inactive
9,CCC(N)Cc1c[nH]c2ccccc12 (stereo unspecified),inactive
10,CC1CCC(C(C)C)C(OC(=O)c2ccccc2N)C1 (stereo unspecified),inactive
11,c1ccc2sc(SNC3CCCCC3)nc2c1,inactive
12,CCC(C)(S(=O)(=O)CC)S(=O)(=O)CC,inactive
13,CNC1(c2ccccc2Cl)CCCCC1=O (stereo unspecified),inactive
14,CN1C2CCC1CC(OC(c1ccccc1)c1ccc(Cl)cc1)C2 (stereo unspecified),25.6 µM (active)
15,CCC1C(C)=NN=C(c2ccc(OC)c(OC)c2)c2cc(OC)c(OC)cc21 (stereo unspecified),7.21 µM (active)
16,[N-]=[N+]=CC(=O)OCC(N)C(=O)O (stereo unspecified),inactive
